TDP1 cell noCPT = qHTS for Inhibitors of human tyrosyl-DNA phosphodiesterase 1 (TDP1): qHTS in cells in absence of CPT. AID 686978, 2013. DT40 Tdp1-/- hTDP1 cells, no CPT, ATP luminescence, 48 h. Potency, µM (top dose mostly 46.2 µM), inactives show at the highest dose activity change, negative = growth inhibition, usual class: inhibitors. 420,000 tested, 15% active; also: potency is read from the fitted curve at half-maximal effect; nearly all actives have a fitted effect of over 55% in size
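Cells were dispensed at 400 per well, compounds added by pin tool, plates incubated ≥48 hr at 37 °C, then CellTiter-Glo added for 30 min at room temperature before luminescence reading. Line: DT40 Tdp1-/- complemented with hTDP1; camptothecin omitted.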
ELG1 repair inh = blocks ELG1-dependent DNA repair in HEK293T cells. HEK293T ELG1-luciferase reporter, luminescence, 16 h; DNA damage induced by 5-fluorouridine. Potency, µM (highest dose often 46.1 µM), for the others: at the top dose activity change, negative = inhibition, most hits filed as inhibitors. 330,000 tested, 2.3% active. AID 504467; also: potency is read from the fitted curve at half-maximal effect; nearly all actives have a fitted effect of over 55% in size
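In this reporter screen, reduction of luminescence relative to DMSO vehicle indicated activity. Compounds and 5-fluorouridine were added together to 2,000 cells per well, incubated for 16 hr at 37 °C, then developed with ONE-Glo.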
IL-1B inflam inh = inhibitors of inflammasome signaling (IL-1 beta secretion) | THP-1 LPS/ATP IL-1B secretion, AlphaLISA, 16 h; active compounds read low | activity change, % at 57.5 µM | 360,000 tested, 4.7% active; in the data active = activity change below about -50%; inconclusive = mostly about -30% to -49%
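THP-1 cells pretreated 1 hr with compounds (up to 57.5 uM final), then stimulated with LPS (250 ng/mL final) plus ATP (1.25 mM final); secreted IL-1B measured by AlphaLISA after 16 hr, decreased signal indicating inhibition.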
HT1080NT lethal = kills 2HG-producing HT-1080-NT fibrosarcoma cells. HT-1080-NT fibrosarcoma viability, CellTiter-Glo ATP luminescence, 48 h. Potency, µM (titrated, usually from 46.1 µM), without a hit: at the highest dose activity, negative = less viability, actives largely listed as cytotoxic. 360,000 tested, 1.6% active;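 also: NT is the 2HG producing partner of a matched IDH1 knockdown line; potency is read from the fitted curve at half-maximal effect; 0% = DMSO-treated cells and -100% = media-only wells without cells; nearly all actives have a fitted effect of over 55% in size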
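Toxicity toward the 2HG-producing NT line was scored as %Activity, normalised to DMSO and no-cell wells, from CellTiter-Glo luminescence after 48 hours' treatment.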
DT40 TDP1 CPT = DT40-hTDP1 cell growth loss with CPT; chicken DT40 Tdp1-/-;hTDP1 cells + 20 nM CPT, ATP luminescence, 48 h; Potency, µM (series often up to 46.2 µM), for the others: at the top dose activity change, negative = growth inhibition, usual class: inhibitors; 420,000 tested, 12% active; also: potency is read from the fitted curve at half-maximal effect; nearly all actives have a fitted effect of over 55% in size
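Cell growth measured by CellTiter-Glo luminescence after a minimum 48 h, 37 C compound exposure with 20 nM CPT in Tdp1-knockout DT40 cells stably expressing hTDP1, seeded 400/well; qHTS titration format.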
HT1080 IDH1KD tx = kills HT-1080 cells with IDH1 knockdown | HT-1080 IDH1 knockdown viability, ATP luminescence, 48 h | Potency, µM (doses to about 46.1 µM), without a hit: at the top dose activity, negative = toxicity, usual class: cytotoxic | 360,000 tested, 2% active | AID 686971;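 also: potency is read from the fitted curve at half-maximal effect; 0% = DMSO wells and -100% = cell-free medium wells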
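CellTiter-Glo luminescence after 48 h compound exposure at 37 degrees C of IDH1-knockdown HT-1080 cells in 5% FBS RPMI. %Activity scaled between DMSO wells and cell-free media wells, with curves fitted and assigned curve classes.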
Numbers without * were called inactive; ? = inconclusive; / = no result given; [ ] = dose if it differs, or a comment. Shown are actives, neighbours in structure and some others; about 19% of the full set was active somewhere. Unless noted, calls follow the shape of the dose curve; as a rule, active = well fitted curve in the direction sought with a large enough effect; inconclusive = small, poorly fitted or top-dose-only effect, or another doubt; inactive = no such curve, though single readings can be large; an effect the other way counts as inactive or inconclusive. Unless noted, % is scaled to controls: 0 for no effect and ±100 for the full control effect.

SMILES | TDP1 cell noCPT | ELG1 repair inh | IL-1B inflam inh | HT1080NT lethal | DT40 TDP1 CPT | HT1080 IDH1KD tx
CCO[C@H]1OC(C(=O)N2CCN(Cc3ccc4c(c3)OCO4)CC2)=C[C@@H](c2csc3ccccc23)[C@@H]1CCCO | ? | ? | -60.9* | ? | ? | ?
O=C(Cn1c(=O)c2cccn2c2ccccc21)NCc1ccccc1F | ? | / | / | / | -17.9% | /
CC1CCN(c2cc(N3CCOCC3)c([N+](=O)[O-])cc2F)CC1 | ? | 0.4% | 13.2 | -16.5% | -11.2% | -1.6%
Cc1nn(C)c(C)c1CN(C)C(=O)c1cnn2c1NC(c1ccccc1)CC2C(F)(F)F (stereo not drawn) | ? | ? | 44.5 | 1.5% | ? | 5.5%
CCN(Cc1nc2cc(Cl)ccc2c(=O)[nH]1)C(=O)c1cccc(NC(=O)c2cccs2)c1 | ? | 16.4µM* | -14.9 | ? | ? | -25.4%
COc1ccc(NC(=O)C2=C(C)C(=O)OC23CCC(C)CC3)cc1Cl (stereo not drawn) | ? | -20.7% | 11.1 | -1.5% | ? | -20.2%
O=[N+]([O-])c1cccc(-c2nc(-c3ccccc3)c(-c3cccs3)[nH]2)c1 | ? | -17.2% | 7.8 | -4.3% | -24.8% | -28.8%
CCOC(=O)CCc1c(C)nc2cc(-c3ccc(Cl)cc3)[nH]n2c1=O | -14.3% | ? | -12.7 | 11.4% | -28.7% | 8.3%
CC(Nc1cccc2ccccc12)C(=O)N/N=C/c1ccccn1 (stereo not drawn) | 20.6µM* | -14.5% | 49.0 | 14.1µM* | 25.9µM* | 7.08µM*
Cc1c(C(=O)Oc2ccc(Br)cc2)sc2ncn(Cc3ccccc3F)c(=O)c12 | -12.9% | / | / | / | -6.9% | /
Cc1cc(S(=O)(=O)c2ccc([N+](=O)[O-])cn2)ccc1Br | 0.326µM* | / | -106.4* | 2.31µM* | 0.326µM* | 3.66µM*
O=C(Cc1ccccc1)NCCn1ccc2ccccc21 | ? | 5.9% | -5.8 | -17.6% | 1.7% | -1.8%
COc1ccc(-c2csc(NC(=O)C3=COCCO3)n2)c(OC)c1 | -27.9% | ? | -19.6 | -5.3% | -7.6% | -4.3%
COc1ccc(OC)c(NC(=O)CSc2ccc3nnc(-c4ccccn4)n3n2)c1 | 11.0% | 6.7% | -13.2 | 2.5% | 0.9% | -1.9%
COCCCNC(=O)Cn1cnc2sc(C)c(S(=O)(=O)N3CCC(C)CC3)c2c1=O | -16.4% | / | / | / | -14.9% | /
O=C1C=C(NCc2ccco2)C2(CCCCC2)O1 | -4.4% | 5.8% | 17.3 | 16.9% | 3.1% | 3.5%
Nc1ncnc2c1ncn2[C@@H]1O[C@H](CO)[C@@H](O)[C@H]1O | -27.6% | 15.2% | -2.2 | ? | -10.7% | 25.7%
Cc1ccc(NC(=O)c2nc[nH]c2C(=O)Nc2ccccc2F)cc1 | ? | / | 0.0 | ? | ? | 10.4%
Cc1ccc(C2=NC3(CCCC3)N=C2SCC(=O)Nc2ccc3c(c2)OCCO3)cc1 | -6.6% | ? | -94.3* | 1.0% | ? | -2.3%
COc1cccc(C(=O)Nc2cccc(-c3ccc(N4CCOCC4)nn3)c2)c1 | ? | -8.1% | 0.9 | -8.6% | -17.5% | -11.3%
COc1cccc(NC(=O)Nc2cc(Cl)ccc2C)c1 | ? | -8.4% | -75.8* | -11.5% | ? | -5.4%
CC(C)Cc1nnc(NC(=O)C2CCCN(C(=O)c3ccc(Cl)cc3)C2)s1 (stereo not drawn) | ? | / | 15.1 | 2.2% | ? | -0.9%
CC(=O)N(C)c1ccc(N2CCOCC2)c2c1C(=O)c1ccccc1C2=O | -1.1% | / | 27.3 | 1.5% | -29.4% | -9.5%
O=C(c1ccc2c(c1)CCN2S(=O)(=O)c1ccccc1)N1CCN(c2ccc(F)cc2)CC1 | 14.6µM* | -3.8% | -19.8 | -18.0% | 23.1µM* | -14.2%
Cc1ccc2sc(C)[n+](CCO)c2c1 | ? | 14.9% | -71.2* | -2.7% | ? | -21.2%
SMILES | TDP1 cell noCPT | ELG1 repair inh | IL-1B inflam inh | HT1080NT lethal | DT40 TDP1 CPT | HT1080 IDH1KD tx
COc1ccc(CCN(Cc2cc3cccc(C)c3[nH]c2=O)C(=O)NC2CCCCC2)cc1OC | ? | 0.0% | -68.2* | 12.5% | ? | 2.2%
N#Cc1c(-c2ccc(Cl)cc2)ccn2nc(C3CCCCC3)nc12 | -15.2% | ? | 10.5 | 6.7% | ? | 14.5%
COc1ccc(S(=O)(=O)N2CCCOC2CNC(=O)C(=O)NCc2cccnc2)cc1 (stereo not drawn) | -4.2% | 13.6% | 4.8 | 5.5% | 6.9% | 6.5%
CC1CC(C)CN(CCCNC(=O)Cn2ncc3c(=O)oc4ccccc4c32)C1 (stereo not drawn) | -7.0% | 7.3% | -3.5 | 14.4% | -7.6% | 1.6%
O=C(NCCc1cccc(F)c1)C1CCC(=O)N(CCCc2ccccc2)C1 (stereo not drawn) | ? | -0.4% | 13.6 | 3.7% | 18.4µM* | 3.4%
CCCCNC(=O)c1cnc2c(-c3ccc(OCC)c(OCC)c3)c(C)nn2c1-c1ccccc1 | -29.6% | / | / | / | ? | /
COc1ccc(NC(=O)COc2cccc(C(F)(F)F)c2)cn1 | ? | 14.3% | -13.6 | -2.6% | -3.6% | 6.2%
COC(=O)c1cc(NC(=O)Cc2coc3cc(OC)ccc23)cc(C(=O)OC)c1 | ? | 16.4µM* | -15.7 | 1.7% | 23.1µM* | -29.7%
Cc1cc2nc(-c3ccc(F)cc3)c(Cc3cccc(Cl)c3)n2c(C)c1Br | ? | / | 47.4 | -2.9% | 23.1µM* | -4.7%
CCCNc1nc(Nc2ccc(C)c(Cl)c2)c2cnn(C)c2n1 | 23.1µM* | 14.6µM* | 21.7 | ? | 16.4µM* | -26.7%
CCc1ccc(NC(=O)CN2C(=O)C3(SCC(=O)N3c3ccccc3)c3ccccc32)cc1 (stereo not drawn) | ? | / | / | / | 20.6µM* | /
COc1ccccc1CNC(=O)c1ccc(-c2nc(CS(=O)c3ccc(C)cc3)c(C)o2)cc1 (stereo not drawn) | 13µM* | / | / | / | ? | /
NS(=O)(=O)c1ccc(N2C(=O)CCCC2=O)cc1 | 11.9% | / | 6.4 | 18.6% | -1.8% | 14.4%
CC1(C)CC(=O)C2=C(C1)OC(N)=C(C#N)C2c1ccoc1 (stereo not drawn) | 13.1% | -1.9% | 19.4 | 2.7% | 1.4% | 2.4%
COc1ccc(C2(OC)Oc3cc(OC)ccc3C(=O)C2(O)OC)cc1 (stereo not drawn) | ? | / | -73.6* | -6.4% | 23.1µM* | ?
CN(C)c1ccc(C=c2c3ccccc3n3c2c2ccccc2[n+]3C)cc1 | 1.46µM* | / | -66.4* | 23.1µM* | 1.16µM* | 8.2µM*
C/C(=N\Nc1ccc([N+](=O)[O-])cc1)c1ccc(-n2nncc2C)cc1 | 20.6µM* | 7.31µM* | ? | -18.0% | ? | ?

Screens (PubChem BioAssay)
